Screening results from PubChem BioAssay.
HCMV antiviral: human cytomegalovirus inhibition; AID 1259415; 4.5% of 410,000 active; HFF cells, HCMV-luciferase reporter, 72 h; stronger effect = lower value; activity change, negative = inhibition, % at 57.5 µM; in the data active means activity change below about -60%; inconclusive means no clear call, values can overlap the other calls; inactive means above about -39%
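Screen run at 2 compound doses on HFFs infected with reporter HCMV, MOI 1 PFU/cell. Luciferase activity from cell lysates at 72 h post infection gave inhibition relative to buffer-only and Salinomycin wells.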
RE007 growth inh: less growth of the S. pombe RE007 Vpr strain; S. pombe RE007 Vpr strain, BacTiter-Glo ATP luminescence, 24 h; Potency, µM (highest dose often 92.2 µM), inactives show at the top dose activity change, negative = less growth, usual class: inhibitors; 0.21% of 360,000 active; active means well fitted falling curve with a large enough effect; inconclusive means small, poorly fitted or top-dose-only effect; inactive means no such curve, though single readings can be large or run the other way; further: potency means the concentration at half of the fitted maximal effect; nearly all actives have a fitted effect of over 50% in size
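Fission yeast RE007 carrying one integrated HIV-1 vpr copy, seeded at OD 0.01 in PMG+AL medium with 23 nL pinned compound. Grown 24 h at 30 degrees; viability read by BacTiter-Glo luminescence after 5 min.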
Sm TGR block: S. mansoni TGR enzyme inhibition; Q962Y6; purified TGR, DTNB reduction, TNB absorbance 405 nm; Potency, µM (series often up to 114 µM), without a hit: at the highest dose activity change, negative = inhibition, usual class: inhibitors; 3% of 360,000 active; AID 485364; further: potency means the concentration at half of the fitted maximal effect; nearly all actives have a fitted effect of over 60% in size
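First, TGR (20 nM dispensed) and NADPH were mixed with compound. Second, a 15 min room-temperature incubation followed. Third, further NADPH and then DTNB were added to start the reaction. Finally, TNB absorbance was monitored kinetically.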
FMDV antiviral: blocks foot and mouth disease virus; AID 1159524; 1.2% of 410,000 active; Potency, µM (titrated, usually from 57.9 µM), inactives show at the top dose activity change, negative = inhibition, hits mostly inhibitors; FMDV antiviral cell-based qHTS; calls by dose curve; tested in HEK293T cells; further: read-out not given here; potency means the concentration at half of the fitted maximal effect; nearly all actives have a fitted effect of over 45% in size
Giardia FBPA inh: inhibitors of Giardia lamblia fructose-1,6-bisphosphate aldolase; purified Giardia FBPA; Potency, µM (highest dose often 59.6 µM), without a hit: at the top dose activity, negative = inhibition, most hits filed as inhibitors; 0.71% of 290,000 active; further: potency means the concentration at half of the fitted maximal effect; nearly all actives have a fitted effect of over 55% in size
Target sequence (A8B2U2 whole entry, looked up): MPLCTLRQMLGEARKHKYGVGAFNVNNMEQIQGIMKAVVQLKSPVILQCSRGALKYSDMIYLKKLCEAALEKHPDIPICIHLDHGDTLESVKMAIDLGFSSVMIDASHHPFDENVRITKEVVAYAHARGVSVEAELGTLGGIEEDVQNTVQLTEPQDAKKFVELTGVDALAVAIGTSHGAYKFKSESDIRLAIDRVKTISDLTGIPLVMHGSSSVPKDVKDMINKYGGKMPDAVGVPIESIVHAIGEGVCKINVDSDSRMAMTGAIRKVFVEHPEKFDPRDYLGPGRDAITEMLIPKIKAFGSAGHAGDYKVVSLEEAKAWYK
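40 nM FBPA preincubated 10 min at RT with compound (up to 57.5 uM final), then substrate plus GAPDH/TPI/NAD/arsenate coupling and diaphorase/resazurin added. Fluorescence read after 20 min at RT, 525/598 nm.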
Tb PYK inh: blocks Trypanosoma brucei pyruvate kinase | AID 624173 | TbPYK enzyme, Kinase-Glo Plus ATP luminescence, 45 min | Potency, µM (doses to about 76.8 µM), for the others: top-dose activity, negative = inhibition, actives largely listed as inhibitors | Q57TT1 | 0.12% of 410,000 active; further: potency means the concentration at half of the fitted maximal effect; nearly all actives have a fitted effect of over 50% in size
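Enzyme and substrate buffer are dispensed first and compound is pin-transferred. ADP at 130 uM final then starts the reaction, which runs 45 min at room temperature. Detection reagent is added for 10 min before luminescence is imaged.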
The depositor's hits bear a star; ? = inconclusive; / = not tested or not shown; ! = not active in a repeat; [ ] = dose if it differs, or a comment. Shown are actives, neighbours in structure and some others; about 7.7% of the full set was active somewhere. Unless noted, the call rests on the fitted dose curve; in most records, active means well fitted curve in the direction sought with a large enough effect; inconclusive means small, poorly fitted or top-dose-only effect, or another doubt; inactive means no such curve, though single readings can be large; an effect the other way counts as inactive or inconclusive. On the % scale 0 is the no-effect control and ±100 the full control effect.

SMILES | HCMV antiviral | RE007 growth inh | Sm TGR block | FMDV antiviral | Giardia FBPA inh | Tb PYK inh
O=C(O)CCc1c(C(=O)O)[nH]c2cc(Cl)cc(Cl)c12 | / | / | / | / | 11.7% | /
CSc1ccc(C2NC(=O)c3ccccc3N2)cc1 (stereo unspecified) | 51.5 | 5.6% | / | 46.0% | / | -1.7%
c1ccc(-c2cnc(CSc3nnc4ccccn34)o2)cc1 | 150.7 | -9.5% | 10µM* | -0.3% | ? | -21.0%
N#Cc1ccc(NC(=O)N[C@H]2CC[C@@]34CCCN3C(=O)CCC[C@H]4C2Cc2ccccc2)cc1 (stereo partly specified) | 0.9 | / | / | / | / | /
N#Cc1ccc(CN2CCCC3(CCN(C(=O)c4cccc(F)c4)CC3)C2)cc1 | / | / | / | -10.9% | -0.6% | -0.3%
CCOC(=O)c1csc(N)c1-c1ccc([N+](=O)[O-])cc1 | -71.5* | -6.3% | 3.9% | -16.1% | ? | -20.6%
Cc1[nH]n(-c2ccccc2)c(=O)c1/C=N/NC(=O)c1ccc(O)cc1O | / | 3.5% | 50.2% | 15.5% | -24.5% | -2.3%
Cc1ccc2cc(CN(C(=O)c3ccco3)c3cccc(C)c3C)c(=O)[nH]c2c1 | ? | 18.8% | 12.6µM* | 1.7% | 3.4% | -32.3%
CCN(CC)C(=O)c1ccc2c3c(cccc13)C(=O)N(CCc1ccc(OC)c(OC)c1)C2=O | / | -0.8% | 3.5% | 31.6µM* | -6.5% | -1.0%
CCC1(O)CC2CN(CCc3c([nH]c4ccccc34)C(C(=O)OC)(c3cc4c(cc3OC)N(C=O)C3C(O)(C(=O)OC)C(OC(C)=O)C5(CC)C=CCN6CCC43C65)C2)C1 (stereo unspecified) | -87.8* | 7.9% | / | -1.4% | / | 6.2%
CCOc1ccccc1NC(=O)CN1C(=O)CC(c2ccco2)Sc2ccccc21 (stereo unspecified) | -87.0* | / | -17.7% | -18.9% | / | -1.9%
COc1ccc(NC(=O)c2ccc(S(=O)(=O)N(C)c3ccccc3)cc2)cc1S(=O)(=O)N1CCOCC1 | ? | 15.8% | / | 15.8µM* | / | -10.9%
CCOC(=O)c1cc2c(=O)n3cccc(C)c3nc2n(Cc2ccco2)c1=NC(=O)c1cccnc1 | -9.5 | -5.0% | 5.62µM* | 9.3% | ? | -7.5%
O=C(NC(=S)N1CCN(C2CCCCC2)CC1)c1ccccc1 | ? | 7.6% | 11.5% | -15.0% | ? | -14.2%
CC[n+]1c(-c2ccccc2)csc1Nc1c(C)n(C)n(-c2ccccc2)c1=O | -39.0 | 1.6% | -5.5% | -15.1% | 7.2% | -16.2%
CCCCNc1nc2ccccc2c2nc(-c3ccccc3)nn12 | -17.2 | / | 5.1% | -8.8% | / | -1.6%
O=C(Nc1ccc(C(=O)N2CCN(c3ccccc3F)CC2)cc1)C1=CSCCO1 | -60.5* | -12.5% | -2.8% | 24.1% | / | -1.3%
O=C(c1ccc(S(=O)(=O)NCc2ccco2)cc1)N1CCN(Cc2ccc3c(c2)OCO3)CC1 | -68.4* | 0.5% | -0.9% | -16.3% | 0.1% | 5.9%
O=C1CSC(=S)N1/N=C/c1cc(Br)ccc1O | / | / | 7.94µM* | / | 17.3% | /
Cc1ccc(CNC(=O)c2sc3nc(-c4ccc(F)cc4)ccc3c2N)cc1 | -13.7 | / | 4.1% | -3.9% | / | -2.1%
Cn1c2nc3ccccc3c-2nc2ccccc21 | 71.8 | -23.7% | / | 36.1% | / | -15.5%
COc1ccc(NC(=O)CSc2nnc(-c3ccncc3)n2-c2ccccc2)cc1 | -1.5 | / | 4.0% | -6.8% | / | -1.6%
O=C1[C@@H]2C(c3cccnc3)=NO[C@@H]2C(=O)N1c1ccc(Br)cc1 | 11.7 | 22.4µM* | 3.55µM* | 2.0% | 4.8% | -16.6%
CN(c1cccc(NC(=O)c2ccc(C(C)(C)C)cc2)c1)S(C)(=O)=O | -81.8* | -1.1% | 9.7% | ? | -18.1% | 3.6%
COc1ccc(CN(CCC(c2ccccc2)c2ccco2)C(=O)c2ccco2)cc1 (stereo unspecified) | -2.3 | 9.6% | 35.5µM* | -18.6% | -3.1% | -9.2%
